# Columns and labels:
# Experiment in all cases: DAPPL (digital affinity profiling via proximity ligation, sequencing); 10 mM Tris-HCl pH 7.5, 50 mM NaCl, 1 mM DTT, 4% glycerol, room temperature, 30 min; GST-TFs on glutathione beads, 16-mer random dsDNA library, 0.1% formaldehyde crosslink after washing; high values mean tight binding
# Conditions in all cases: protein: recombinant; tags: N-terminal GST; dsDNA, one strand shown
# ERF = target: T1, ERF (Homo sapiens, UniProt P50548 1-548)
# T1 sequence: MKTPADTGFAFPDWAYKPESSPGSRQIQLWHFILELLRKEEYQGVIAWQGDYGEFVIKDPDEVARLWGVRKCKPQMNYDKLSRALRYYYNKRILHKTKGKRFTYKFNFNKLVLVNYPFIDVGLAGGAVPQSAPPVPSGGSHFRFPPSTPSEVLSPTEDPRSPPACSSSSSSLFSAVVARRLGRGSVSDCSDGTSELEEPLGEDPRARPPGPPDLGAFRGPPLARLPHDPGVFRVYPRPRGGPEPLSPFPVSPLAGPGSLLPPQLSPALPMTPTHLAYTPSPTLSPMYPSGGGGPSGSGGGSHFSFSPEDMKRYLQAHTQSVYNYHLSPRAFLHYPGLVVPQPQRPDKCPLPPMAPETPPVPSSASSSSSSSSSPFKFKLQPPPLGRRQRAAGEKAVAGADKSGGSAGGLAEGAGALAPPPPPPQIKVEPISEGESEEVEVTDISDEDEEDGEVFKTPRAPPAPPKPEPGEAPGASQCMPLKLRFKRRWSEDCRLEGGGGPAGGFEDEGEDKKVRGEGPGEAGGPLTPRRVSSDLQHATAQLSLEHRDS
# Method in brief: (§1)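 Beads coated with glutathione captured GST-fused human transcription factors that had been expressed in yeast, and the factors were then given DNA barcodes and pooled with a tag-only sample. The pools were incubated with 200 nmole of a random double-stranded 16-mer DNA library in Tris/NaCl/DTT/glycerol buffer for 30 min at room temperature, washed, crosslinked with 0.1% formaldehyde and proximity-ligated with BsaI/T4 ligase at 37 °C for 1 h. PCR amplification and Illumina NextSeq500 sequencing came last. Binding signal is each hexamer's read frequency for a factor divided by its frequency for the tag-only sample.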
# ETV3L = target: T2, ETV3L (Homo sapiens, UniProt Q6ZN32 1-361)
# T2 sequence: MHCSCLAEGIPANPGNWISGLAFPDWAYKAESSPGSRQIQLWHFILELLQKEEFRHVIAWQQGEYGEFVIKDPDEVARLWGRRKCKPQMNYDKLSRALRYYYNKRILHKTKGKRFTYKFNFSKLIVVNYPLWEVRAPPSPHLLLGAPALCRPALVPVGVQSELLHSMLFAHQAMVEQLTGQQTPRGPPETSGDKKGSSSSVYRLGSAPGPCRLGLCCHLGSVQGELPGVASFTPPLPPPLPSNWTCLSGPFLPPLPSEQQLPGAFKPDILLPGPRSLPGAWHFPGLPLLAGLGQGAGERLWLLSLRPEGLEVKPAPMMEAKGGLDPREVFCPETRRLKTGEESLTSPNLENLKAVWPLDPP
# Method in brief: as §1
# ETS2 = target: T3, ETS2 (Homo sapiens, UniProt P15036 1-469)
# T3 sequence: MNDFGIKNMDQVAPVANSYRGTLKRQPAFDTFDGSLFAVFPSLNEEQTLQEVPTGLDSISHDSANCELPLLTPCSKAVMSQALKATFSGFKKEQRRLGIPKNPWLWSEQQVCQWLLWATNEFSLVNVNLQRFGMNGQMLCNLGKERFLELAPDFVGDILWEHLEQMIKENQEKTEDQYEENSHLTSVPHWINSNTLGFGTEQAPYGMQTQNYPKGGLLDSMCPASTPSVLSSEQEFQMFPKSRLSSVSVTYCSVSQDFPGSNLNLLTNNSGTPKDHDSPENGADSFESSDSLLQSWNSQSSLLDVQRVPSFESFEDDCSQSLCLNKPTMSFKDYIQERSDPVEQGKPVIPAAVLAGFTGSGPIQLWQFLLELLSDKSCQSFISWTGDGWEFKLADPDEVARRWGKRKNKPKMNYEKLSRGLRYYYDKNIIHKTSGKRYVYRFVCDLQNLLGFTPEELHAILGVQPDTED
# Method in brief: as §1
# SPDEF = target: T4, SPDEF (Homo sapiens, UniProt O95238 1-335)
# T4 sequence: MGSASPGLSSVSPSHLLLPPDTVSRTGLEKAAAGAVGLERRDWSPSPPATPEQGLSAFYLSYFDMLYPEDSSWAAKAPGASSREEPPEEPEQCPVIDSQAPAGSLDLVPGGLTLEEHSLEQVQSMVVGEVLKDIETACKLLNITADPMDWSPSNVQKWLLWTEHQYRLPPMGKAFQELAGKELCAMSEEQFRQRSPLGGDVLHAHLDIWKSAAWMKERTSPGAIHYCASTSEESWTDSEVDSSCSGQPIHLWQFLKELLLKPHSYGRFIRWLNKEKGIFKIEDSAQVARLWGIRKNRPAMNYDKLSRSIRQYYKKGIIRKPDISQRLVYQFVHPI
# Method in brief: as §1
# ETV7 = target: T5, ETV7 (Homo sapiens, UniProt Q9Y603 1-341)
# T5 sequence: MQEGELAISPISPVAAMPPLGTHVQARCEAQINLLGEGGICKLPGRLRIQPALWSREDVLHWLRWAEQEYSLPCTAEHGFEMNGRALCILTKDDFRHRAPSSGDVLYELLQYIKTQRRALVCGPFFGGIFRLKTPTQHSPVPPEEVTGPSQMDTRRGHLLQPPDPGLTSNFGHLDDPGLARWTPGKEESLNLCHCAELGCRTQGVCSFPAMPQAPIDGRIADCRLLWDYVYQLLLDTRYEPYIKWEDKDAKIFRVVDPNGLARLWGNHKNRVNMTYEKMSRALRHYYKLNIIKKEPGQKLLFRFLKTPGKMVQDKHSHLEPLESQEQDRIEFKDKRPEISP
# Method in brief: as §1
# ELF5 = target: T6, ELF5 (Homo sapiens, UniProt Q9UKW6-2 1-255)
# T6 sequence: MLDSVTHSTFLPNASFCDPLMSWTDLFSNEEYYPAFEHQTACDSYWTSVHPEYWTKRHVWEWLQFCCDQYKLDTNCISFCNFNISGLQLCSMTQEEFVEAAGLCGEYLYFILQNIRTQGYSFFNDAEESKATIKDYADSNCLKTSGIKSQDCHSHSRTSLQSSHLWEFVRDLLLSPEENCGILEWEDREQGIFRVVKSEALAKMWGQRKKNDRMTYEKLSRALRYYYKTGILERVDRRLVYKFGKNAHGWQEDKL
# Method in brief: as §1
# ETV3 = target: T7, ETV3 (Homo sapiens, UniProt P41162-2 1-143)
# T7 sequence: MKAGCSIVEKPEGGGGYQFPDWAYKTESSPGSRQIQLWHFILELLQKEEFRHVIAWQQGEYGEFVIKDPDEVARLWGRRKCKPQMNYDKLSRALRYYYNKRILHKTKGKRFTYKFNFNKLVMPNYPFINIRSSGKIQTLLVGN
# Method in brief: as §1
# ETV6 = ETV6 (Homo sapiens, UniProt P41212 1-452)
# ETV6, sequence (P41212 whole entry): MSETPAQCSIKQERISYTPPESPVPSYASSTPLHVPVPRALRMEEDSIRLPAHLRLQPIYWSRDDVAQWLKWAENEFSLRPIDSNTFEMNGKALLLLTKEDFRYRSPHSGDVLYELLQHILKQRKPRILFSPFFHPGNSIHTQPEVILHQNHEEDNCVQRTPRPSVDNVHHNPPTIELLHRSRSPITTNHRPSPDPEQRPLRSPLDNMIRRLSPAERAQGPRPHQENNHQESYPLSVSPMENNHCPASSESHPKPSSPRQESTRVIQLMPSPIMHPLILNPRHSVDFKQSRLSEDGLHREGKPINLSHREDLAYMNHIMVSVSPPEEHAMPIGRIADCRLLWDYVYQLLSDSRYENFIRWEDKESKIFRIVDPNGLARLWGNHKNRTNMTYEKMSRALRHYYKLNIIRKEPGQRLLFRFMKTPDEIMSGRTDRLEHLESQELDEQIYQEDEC
# Method in brief: as §1
Sequence,binding signal (ERF),binding signal (ETV3L),binding signal (ETS2),binding signal (SPDEF),binding signal (ETV7),binding signal (ELF5),binding signal (ETV3),binding signal (ETV6)
GTTCCC,"1.31 fold enrichment (6-mer frequency, TF over GST control)","1.22 fold enrichment (6-mer frequency, TF over GST control)","1.28 fold enrichment (6-mer frequency, TF over GST control)","1.29 fold enrichment (6-mer frequency, TF over GST control)","1.3 fold enrichment (6-mer frequency, TF over GST control)","1.48 fold enrichment (6-mer frequency, TF over GST control)","1.31 fold enrichment (6-mer frequency, TF over GST control)","1.28 fold enrichment (6-mer frequency, TF over GST control)"
ATCCCG,"1.4 fold enrichment (6-mer frequency, TF over GST control)","1.33 fold enrichment (6-mer frequency, TF over GST control)","1.44 fold enrichment (6-mer frequency, TF over GST control)","1.71 fold enrichment (6-mer frequency, TF over GST control)","1.27 fold enrichment (6-mer frequency, TF over GST control)","1.7 fold enrichment (6-mer frequency, TF over GST control)","1.41 fold enrichment (6-mer frequency, TF over GST control)","1.52 fold enrichment (6-mer frequency, TF over GST control)"
TCAAGG,"1.09 fold enrichment (6-mer frequency, TF over GST control)","1.03 fold enrichment (6-mer frequency, TF over GST control)","1.04 fold enrichment (6-mer frequency, TF over GST control)","1.12 fold enrichment (6-mer frequency, TF over GST control)","1.17 fold enrichment (6-mer frequency, TF over GST control)","1.14 fold enrichment (6-mer frequency, TF over GST control)","1.12 fold enrichment (6-mer frequency, TF over GST control)","1.14 fold enrichment (6-mer frequency, TF over GST control)"
TGTTGA,"1.13 fold enrichment (6-mer frequency, TF over GST control)","1.17 fold enrichment (6-mer frequency, TF over GST control)","1.11 fold enrichment (6-mer frequency, TF over GST control)","1.23 fold enrichment (6-mer frequency, TF over GST control)","1.18 fold enrichment (6-mer frequency, TF over GST control)","1.08 fold enrichment (6-mer frequency, TF over GST control)","1.11 fold enrichment (6-mer frequency, TF over GST control)","1.01 fold enrichment (6-mer frequency, TF over GST control)"
GACTAC,"1.19 fold enrichment (6-mer frequency, TF over GST control)","1.17 fold enrichment (6-mer frequency, TF over GST control)","1.08 fold enrichment (6-mer frequency, TF over GST control)","1.1 fold enrichment (6-mer frequency, TF over GST control)","1.17 fold enrichment (6-mer frequency, TF over GST control)","1.24 fold enrichment (6-mer frequency, TF over GST control)","1.11 fold enrichment (6-mer frequency, TF over GST control)","1.11 fold enrichment (6-mer frequency, TF over GST control)"
ATTAAC,"1.26 fold enrichment (6-mer frequency, TF over GST control)","1.31 fold enrichment (6-mer frequency, TF over GST control)","1.27 fold enrichment (6-mer frequency, TF over GST control)","1.26 fold enrichment (6-mer frequency, TF over GST control)","1.24 fold enrichment (6-mer frequency, TF over GST control)","1.23 fold enrichment (6-mer frequency, TF over GST control)","1.26 fold enrichment (6-mer frequency, TF over GST control)","1.22 fold enrichment (6-mer frequency, TF over GST control)"
AAATGG,"1.49 fold enrichment (6-mer frequency, TF over GST control)","1.54 fold enrichment (6-mer frequency, TF over GST control)","1.54 fold enrichment (6-mer frequency, TF over GST control)","1.41 fold enrichment (6-mer frequency, TF over GST control)","1.38 fold enrichment (6-mer frequency, TF over GST control)","1.52 fold enrichment (6-mer frequency, TF over GST control)","1.5 fold enrichment (6-mer frequency, TF over GST control)","1.47 fold enrichment (6-mer frequency, TF over GST control)"
TATCCC,"1.52 fold enrichment (6-mer frequency, TF over GST control)","1.52 fold enrichment (6-mer frequency, TF over GST control)","1.47 fold enrichment (6-mer frequency, TF over GST control)","1.72 fold enrichment (6-mer frequency, TF over GST control)","1.53 fold enrichment (6-mer frequency, TF over GST control)","2.05 fold enrichment (6-mer frequency, TF over GST control)","1.62 fold enrichment (6-mer frequency, TF over GST control)","1.51 fold enrichment (6-mer frequency, TF over GST control)"

# Reference: PMC7862700, “An all-to-all approach to the identification of sequence-specific readers for epigenetic DNA modifications on cytosine”
